The values below come from publication PMC7862700, “An all-to-all approach to the identification of sequence-specific readers for epigenetic DNA modifications on cytosine”.

What all share (assay): DAPPL (digital affinity profiling via proximity ligation, sequencing); 10 mM Tris-HCl pH 7.5, 50 mM NaCl, 1 mM DTT, 4% glycerol, room temperature, 30 min; GST-TFs on glutathione beads, 16-mer random dsDNA library, 0.1% formaldehyde crosslink after washing; high values mean tight binding
In one experiment the target is T1, FLI1 (Homo sapiens, UniProt Q01543 1-452).
T1 sequence: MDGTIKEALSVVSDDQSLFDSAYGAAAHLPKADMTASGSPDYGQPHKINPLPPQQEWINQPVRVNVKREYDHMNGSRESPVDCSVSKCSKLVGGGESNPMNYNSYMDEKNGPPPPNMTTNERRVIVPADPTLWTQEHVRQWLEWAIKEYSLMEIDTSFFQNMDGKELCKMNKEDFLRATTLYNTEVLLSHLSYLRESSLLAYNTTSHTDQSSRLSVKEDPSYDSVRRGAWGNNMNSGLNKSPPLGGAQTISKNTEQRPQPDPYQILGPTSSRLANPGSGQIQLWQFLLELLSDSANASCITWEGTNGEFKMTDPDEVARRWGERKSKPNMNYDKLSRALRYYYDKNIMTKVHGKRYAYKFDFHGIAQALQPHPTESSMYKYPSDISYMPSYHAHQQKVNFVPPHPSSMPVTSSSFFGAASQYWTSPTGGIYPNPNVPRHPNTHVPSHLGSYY
Particulars: protein: recombinant; tags: N-terminal GST; dsDNA, one strand shown. A digest of the protocol: (§1)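 Human transcription factors were made in yeast as GST fusions, captured on glutathione beads and barcoded with DNA. With a tag-only sample included, the pool was incubated with 200 nmole of a random double-stranded 16-mer DNA library in Tris/NaCl/DTT/glycerol buffer at room temperature for 30 min, then crosslinked with 0.1% formaldehyde after washing, ligated by proximity, amplified and sequenced. For binding signal, each hexamer's read frequency for a factor is divided by its frequency for the tag-only sample.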

The target in another experiment is T2, ELK1 (Homo sapiens, UniProt P19419 1-428).
T2 sequence: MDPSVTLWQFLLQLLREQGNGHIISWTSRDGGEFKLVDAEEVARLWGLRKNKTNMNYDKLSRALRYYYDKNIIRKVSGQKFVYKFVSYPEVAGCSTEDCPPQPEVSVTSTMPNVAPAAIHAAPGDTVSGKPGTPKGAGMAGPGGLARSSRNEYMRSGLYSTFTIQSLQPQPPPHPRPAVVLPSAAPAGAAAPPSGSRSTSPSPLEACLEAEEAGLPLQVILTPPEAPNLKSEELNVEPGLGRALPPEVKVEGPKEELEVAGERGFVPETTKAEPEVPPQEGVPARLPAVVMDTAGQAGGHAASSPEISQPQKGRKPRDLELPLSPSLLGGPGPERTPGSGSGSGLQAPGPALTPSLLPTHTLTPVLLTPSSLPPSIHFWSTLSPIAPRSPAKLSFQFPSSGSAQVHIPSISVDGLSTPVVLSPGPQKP
To be noted: protein: recombinant; tags: N-terminal GST; dsDNA, one strand shown. A digest of the protocol:
as §1

The target of the next experiment is T3, GABPA (Homo sapiens, UniProt Q06546 1-454).
T3 sequence: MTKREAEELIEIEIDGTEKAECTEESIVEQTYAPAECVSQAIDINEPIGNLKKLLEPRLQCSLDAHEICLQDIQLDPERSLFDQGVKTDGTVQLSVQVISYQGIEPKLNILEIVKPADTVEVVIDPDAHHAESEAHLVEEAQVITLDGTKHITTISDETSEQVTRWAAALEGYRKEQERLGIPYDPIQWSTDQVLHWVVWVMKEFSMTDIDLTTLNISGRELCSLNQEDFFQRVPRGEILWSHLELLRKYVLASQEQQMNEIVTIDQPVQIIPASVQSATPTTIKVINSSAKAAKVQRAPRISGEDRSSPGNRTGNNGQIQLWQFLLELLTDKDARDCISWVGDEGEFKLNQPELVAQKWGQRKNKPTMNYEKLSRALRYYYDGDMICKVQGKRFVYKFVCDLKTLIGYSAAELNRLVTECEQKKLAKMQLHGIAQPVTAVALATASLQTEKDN
To be noted: protein: recombinant; tags: N-terminal GST; dsDNA, one strand shown. A digest of the protocol: as §1

The next experiment addresses T4, ERG (Homo sapiens, UniProt P11308 1-479).
T4 sequence: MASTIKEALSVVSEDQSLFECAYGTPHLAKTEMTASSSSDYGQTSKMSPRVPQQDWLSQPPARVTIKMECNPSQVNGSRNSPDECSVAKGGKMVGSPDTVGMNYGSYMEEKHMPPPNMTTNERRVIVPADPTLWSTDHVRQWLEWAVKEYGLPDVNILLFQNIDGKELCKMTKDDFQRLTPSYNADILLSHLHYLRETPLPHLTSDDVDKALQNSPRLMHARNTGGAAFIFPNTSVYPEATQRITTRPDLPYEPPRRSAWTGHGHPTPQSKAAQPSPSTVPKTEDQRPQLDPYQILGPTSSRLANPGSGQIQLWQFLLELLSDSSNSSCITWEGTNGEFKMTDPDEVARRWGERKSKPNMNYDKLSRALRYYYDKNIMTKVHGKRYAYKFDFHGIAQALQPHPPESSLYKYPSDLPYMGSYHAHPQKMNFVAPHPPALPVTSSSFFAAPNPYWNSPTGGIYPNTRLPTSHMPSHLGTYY
To be noted: protein: recombinant; tags: N-terminal GST; dsDNA, one strand shown. A digest of the protocol: as §1

For the next experiment, the target named is ELF1 (Homo sapiens, UniProt P32519 1-619). To be noted: protein: recombinant; tags: N-terminal GST; dsDNA, one strand shown. A digest of the protocol:
as §1

A further experiment deals with T5, EHF (Homo sapiens, UniProt Q9NZC4 1-300).
T5 sequence: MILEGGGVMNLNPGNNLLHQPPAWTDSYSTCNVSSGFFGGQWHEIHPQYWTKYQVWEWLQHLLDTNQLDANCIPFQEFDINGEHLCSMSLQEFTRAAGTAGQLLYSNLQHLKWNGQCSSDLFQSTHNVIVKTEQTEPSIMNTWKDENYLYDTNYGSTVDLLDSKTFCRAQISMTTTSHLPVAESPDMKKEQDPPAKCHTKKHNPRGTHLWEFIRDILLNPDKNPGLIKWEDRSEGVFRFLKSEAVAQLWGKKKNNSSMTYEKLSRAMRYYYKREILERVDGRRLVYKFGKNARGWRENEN
Particulars: protein: recombinant; tags: N-terminal GST; dsDNA, one strand shown. A digest of the protocol: as §1

A further experiment addresses SPI1 (Homo sapiens, UniProt P17947 1-270). Particulars: protein: recombinant; tags: N-terminal GST; dsDNA, one strand shown. A digest of the protocol:
as §1

Another experiment has as its target SPIB (Homo sapiens, UniProt Q01892 1-262). Particulars: protein: recombinant; tags: N-terminal GST; dsDNA, one strand shown. A digest of the protocol: as §1
In another experiment the target is T6, ELK3 (Homo sapiens, UniProt P41970 1-407).
T6 sequence: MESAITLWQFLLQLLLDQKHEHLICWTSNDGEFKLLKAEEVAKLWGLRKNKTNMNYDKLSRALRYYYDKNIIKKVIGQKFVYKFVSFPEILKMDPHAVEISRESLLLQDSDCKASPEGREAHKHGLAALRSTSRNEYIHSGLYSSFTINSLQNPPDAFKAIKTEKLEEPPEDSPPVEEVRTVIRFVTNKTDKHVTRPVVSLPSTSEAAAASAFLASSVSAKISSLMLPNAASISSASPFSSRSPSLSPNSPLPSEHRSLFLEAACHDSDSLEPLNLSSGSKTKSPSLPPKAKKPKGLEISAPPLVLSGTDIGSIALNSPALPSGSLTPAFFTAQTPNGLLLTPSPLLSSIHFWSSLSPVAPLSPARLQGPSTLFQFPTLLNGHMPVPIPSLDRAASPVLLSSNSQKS
To be noted: protein: recombinant; tags: N-terminal GST; dsDNA, one strand shown. A digest of the protocol: as §1

A further experiment concerns the target T7, FEV (Homo sapiens, UniProt Q99581 1-238).
T7 sequence: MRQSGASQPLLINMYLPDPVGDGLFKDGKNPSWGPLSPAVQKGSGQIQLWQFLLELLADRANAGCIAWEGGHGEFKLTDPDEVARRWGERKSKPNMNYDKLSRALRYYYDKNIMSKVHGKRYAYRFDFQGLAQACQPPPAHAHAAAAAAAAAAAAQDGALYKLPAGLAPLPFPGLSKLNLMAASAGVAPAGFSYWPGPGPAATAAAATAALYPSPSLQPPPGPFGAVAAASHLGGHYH
Particulars: protein: recombinant; tags: N-terminal GST; dsDNA, one strand shown. A digest of the protocol: as §1

A further experiment addresses ETV5 (Homo sapiens, UniProt P41161 1-510). To be noted: protein: recombinant; tags: N-terminal GST; dsDNA, one strand shown. A digest of the protocol:
as §1

The target of a further experiment is HSF1 (Homo sapiens, UniProt Q00613 1-529). To be noted: protein: recombinant; tags: N-terminal GST; chain copies: 3; dsDNA, one strand shown. A digest of the protocol:
as §1

The next experiment has as its target T8, SPIC (Homo sapiens, UniProt Q8N5J4 1-248).
T8 sequence: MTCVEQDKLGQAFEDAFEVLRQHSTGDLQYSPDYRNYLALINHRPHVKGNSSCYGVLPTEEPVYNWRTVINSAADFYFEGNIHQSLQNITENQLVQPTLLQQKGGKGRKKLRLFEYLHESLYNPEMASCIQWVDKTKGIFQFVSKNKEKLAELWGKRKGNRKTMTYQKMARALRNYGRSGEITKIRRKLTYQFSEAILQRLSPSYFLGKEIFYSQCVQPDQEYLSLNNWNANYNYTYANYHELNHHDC
To be noted: protein: recombinant; tags: N-terminal GST; dsDNA, one strand shown. A digest of the protocol:
as §1

A further experiment deals with ELF4 (Homo sapiens, UniProt Q99607 1-663). Particulars: protein: recombinant; tags: N-terminal GST; dsDNA, one strand shown. A digest of the protocol:
as §1

In another experiment the target is T9, ELK4 (Homo sapiens, UniProt P28324-2 1-405).
T9 sequence: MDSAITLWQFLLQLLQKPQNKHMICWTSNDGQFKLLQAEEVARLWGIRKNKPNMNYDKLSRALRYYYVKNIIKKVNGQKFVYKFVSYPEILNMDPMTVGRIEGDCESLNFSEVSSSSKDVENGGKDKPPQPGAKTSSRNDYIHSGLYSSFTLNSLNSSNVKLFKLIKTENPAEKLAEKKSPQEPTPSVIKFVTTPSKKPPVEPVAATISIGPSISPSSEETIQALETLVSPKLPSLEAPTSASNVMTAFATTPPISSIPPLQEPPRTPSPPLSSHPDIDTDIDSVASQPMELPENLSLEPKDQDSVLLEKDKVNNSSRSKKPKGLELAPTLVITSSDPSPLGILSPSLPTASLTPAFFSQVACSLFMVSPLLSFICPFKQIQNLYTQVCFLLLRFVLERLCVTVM
To be noted: protein: recombinant; tags: N-terminal GST; dsDNA, one strand shown. A digest of the protocol: as §1

Another experiment has as its target T10, ETV2 (Homo sapiens, UniProt O00321 1-342).
T10 sequence: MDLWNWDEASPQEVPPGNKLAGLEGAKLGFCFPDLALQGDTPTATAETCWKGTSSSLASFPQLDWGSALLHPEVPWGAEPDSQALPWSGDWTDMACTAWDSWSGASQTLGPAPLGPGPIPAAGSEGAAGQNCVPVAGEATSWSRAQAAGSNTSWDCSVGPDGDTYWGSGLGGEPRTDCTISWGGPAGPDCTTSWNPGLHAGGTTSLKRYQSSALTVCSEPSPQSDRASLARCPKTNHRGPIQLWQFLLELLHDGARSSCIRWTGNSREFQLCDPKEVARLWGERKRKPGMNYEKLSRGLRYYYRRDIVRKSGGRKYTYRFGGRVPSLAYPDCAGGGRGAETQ
Particulars: protein: recombinant; tags: N-terminal GST; dsDNA, one strand shown. A digest of the protocol: as §1

The target of a further experiment is T11, ELF3 (Homo sapiens, UniProt P78545 1-371).
T11 sequence: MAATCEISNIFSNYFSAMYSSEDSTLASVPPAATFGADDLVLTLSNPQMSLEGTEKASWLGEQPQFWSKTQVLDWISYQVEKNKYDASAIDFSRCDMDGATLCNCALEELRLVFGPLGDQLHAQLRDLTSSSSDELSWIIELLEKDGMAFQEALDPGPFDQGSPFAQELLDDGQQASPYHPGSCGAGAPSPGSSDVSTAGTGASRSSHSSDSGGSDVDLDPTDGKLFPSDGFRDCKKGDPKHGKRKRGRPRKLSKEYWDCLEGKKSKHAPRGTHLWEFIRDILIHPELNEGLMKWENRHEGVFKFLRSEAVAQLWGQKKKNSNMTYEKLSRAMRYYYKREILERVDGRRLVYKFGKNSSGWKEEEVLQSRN
To be noted: protein: recombinant; tags: N-terminal GST; dsDNA, one strand shown. A digest of the protocol:
as §1

A further experiment deals with ETV1 (Homo sapiens, UniProt P50549 1-477). To be noted: protein: recombinant; tags: N-terminal GST; dsDNA, one strand shown. A digest of the protocol:
as §1

Sequence of ETV5 (P41161 whole entry): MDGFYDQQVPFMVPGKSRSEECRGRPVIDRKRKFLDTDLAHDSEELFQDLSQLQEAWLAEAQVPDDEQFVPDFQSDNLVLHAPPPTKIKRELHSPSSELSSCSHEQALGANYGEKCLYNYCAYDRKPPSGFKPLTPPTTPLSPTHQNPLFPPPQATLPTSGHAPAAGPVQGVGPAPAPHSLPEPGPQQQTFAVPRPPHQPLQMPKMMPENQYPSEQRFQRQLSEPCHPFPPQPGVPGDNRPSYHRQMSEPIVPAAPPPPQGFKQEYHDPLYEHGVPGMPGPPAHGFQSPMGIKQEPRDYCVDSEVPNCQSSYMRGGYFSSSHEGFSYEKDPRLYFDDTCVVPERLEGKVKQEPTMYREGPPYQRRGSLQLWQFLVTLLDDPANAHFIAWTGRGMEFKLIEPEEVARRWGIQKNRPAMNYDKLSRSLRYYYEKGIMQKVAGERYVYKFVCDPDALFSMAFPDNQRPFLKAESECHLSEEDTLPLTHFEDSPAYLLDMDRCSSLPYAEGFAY
Sequence of SPIB (Q01892 whole entry): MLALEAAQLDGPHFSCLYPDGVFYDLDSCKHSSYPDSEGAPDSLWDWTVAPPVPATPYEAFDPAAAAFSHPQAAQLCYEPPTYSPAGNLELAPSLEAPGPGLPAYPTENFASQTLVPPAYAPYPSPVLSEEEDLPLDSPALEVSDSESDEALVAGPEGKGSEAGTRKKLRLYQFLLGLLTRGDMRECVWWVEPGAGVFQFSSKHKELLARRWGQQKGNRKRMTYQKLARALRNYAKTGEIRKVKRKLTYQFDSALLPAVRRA
Sequence of ETV1 (P50549 whole entry): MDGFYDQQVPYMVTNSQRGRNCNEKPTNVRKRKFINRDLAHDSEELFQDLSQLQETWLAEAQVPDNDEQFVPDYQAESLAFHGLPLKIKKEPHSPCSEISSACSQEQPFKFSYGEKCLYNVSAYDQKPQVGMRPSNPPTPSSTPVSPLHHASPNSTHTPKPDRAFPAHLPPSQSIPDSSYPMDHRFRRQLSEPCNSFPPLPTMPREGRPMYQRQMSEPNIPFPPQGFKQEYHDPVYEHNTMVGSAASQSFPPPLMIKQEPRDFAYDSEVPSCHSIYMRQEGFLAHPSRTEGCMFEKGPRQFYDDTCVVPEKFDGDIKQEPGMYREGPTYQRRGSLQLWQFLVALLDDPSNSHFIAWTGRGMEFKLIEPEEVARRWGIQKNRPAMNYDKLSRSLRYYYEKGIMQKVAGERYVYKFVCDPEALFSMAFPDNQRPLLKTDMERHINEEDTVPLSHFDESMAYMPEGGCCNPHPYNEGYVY
Sequence of HSF1 (Q00613 whole entry): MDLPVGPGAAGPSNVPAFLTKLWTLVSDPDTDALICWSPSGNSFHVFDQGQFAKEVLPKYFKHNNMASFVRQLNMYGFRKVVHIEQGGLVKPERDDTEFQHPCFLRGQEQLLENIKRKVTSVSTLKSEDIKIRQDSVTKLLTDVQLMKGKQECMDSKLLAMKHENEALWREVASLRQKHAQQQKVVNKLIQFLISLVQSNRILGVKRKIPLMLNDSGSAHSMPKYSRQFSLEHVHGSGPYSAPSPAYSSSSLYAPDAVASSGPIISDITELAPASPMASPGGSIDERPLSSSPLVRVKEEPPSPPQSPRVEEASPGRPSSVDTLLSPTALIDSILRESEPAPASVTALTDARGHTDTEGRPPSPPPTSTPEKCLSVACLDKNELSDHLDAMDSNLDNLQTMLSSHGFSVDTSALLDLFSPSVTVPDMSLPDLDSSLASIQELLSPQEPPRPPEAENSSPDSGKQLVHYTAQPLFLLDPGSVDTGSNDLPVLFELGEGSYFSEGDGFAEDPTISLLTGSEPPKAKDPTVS
Sequence of ELF1 (P32519 whole entry): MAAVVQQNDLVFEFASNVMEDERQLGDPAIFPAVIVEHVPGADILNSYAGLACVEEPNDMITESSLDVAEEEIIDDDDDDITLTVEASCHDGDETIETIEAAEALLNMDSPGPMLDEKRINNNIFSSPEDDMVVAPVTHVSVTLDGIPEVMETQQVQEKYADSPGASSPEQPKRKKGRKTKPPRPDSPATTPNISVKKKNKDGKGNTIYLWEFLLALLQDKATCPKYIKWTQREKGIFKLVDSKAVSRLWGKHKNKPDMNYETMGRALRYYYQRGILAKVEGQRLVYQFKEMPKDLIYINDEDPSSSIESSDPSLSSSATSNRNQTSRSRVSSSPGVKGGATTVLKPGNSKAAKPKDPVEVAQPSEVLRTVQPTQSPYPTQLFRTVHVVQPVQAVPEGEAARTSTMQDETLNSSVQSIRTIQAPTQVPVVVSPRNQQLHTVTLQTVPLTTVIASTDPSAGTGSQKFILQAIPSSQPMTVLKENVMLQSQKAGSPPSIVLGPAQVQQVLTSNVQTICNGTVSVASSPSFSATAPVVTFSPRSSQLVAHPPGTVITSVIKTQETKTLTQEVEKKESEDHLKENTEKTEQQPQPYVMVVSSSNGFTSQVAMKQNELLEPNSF
Sequence of ELF4 (Q99607 whole entry): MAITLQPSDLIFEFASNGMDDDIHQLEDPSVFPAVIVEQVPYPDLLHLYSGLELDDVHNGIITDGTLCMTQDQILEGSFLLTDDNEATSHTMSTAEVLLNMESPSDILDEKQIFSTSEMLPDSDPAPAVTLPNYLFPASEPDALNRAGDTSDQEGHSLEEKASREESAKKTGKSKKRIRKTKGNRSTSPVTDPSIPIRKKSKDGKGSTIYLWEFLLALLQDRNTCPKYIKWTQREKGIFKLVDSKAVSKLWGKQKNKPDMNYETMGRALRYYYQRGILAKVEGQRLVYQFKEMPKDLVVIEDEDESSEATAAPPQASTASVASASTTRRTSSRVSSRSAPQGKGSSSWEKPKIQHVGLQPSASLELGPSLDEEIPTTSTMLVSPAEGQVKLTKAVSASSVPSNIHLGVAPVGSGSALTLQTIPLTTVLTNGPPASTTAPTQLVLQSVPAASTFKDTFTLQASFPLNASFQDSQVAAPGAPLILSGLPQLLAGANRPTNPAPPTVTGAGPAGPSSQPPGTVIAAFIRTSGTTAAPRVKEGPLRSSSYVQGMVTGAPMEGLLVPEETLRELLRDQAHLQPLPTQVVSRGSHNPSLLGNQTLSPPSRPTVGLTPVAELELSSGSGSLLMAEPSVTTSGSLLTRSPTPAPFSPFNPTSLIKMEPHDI

Consider AATGGG, for which the binding signal was 1.26 fold enrichment (6-mer frequency, TF over GST control) in the experiment with FLI1; 1.24 fold enrichment (6-mer frequency, TF over GST control) with ELK1; 1.18 fold enrichment (6-mer frequency, TF over GST control) with GABPA; 1.16 fold enrichment (6-mer frequency, TF over GST control) in the experiment with ERG; 1.2 fold enrichment (6-mer frequency, TF over GST control) with ELF1; 1.29 fold enrichment (6-mer frequency, TF over GST control) with EHF. In addition, the binding signal with SPI1 was 1.34 fold enrichment (6-mer frequency, TF over GST control); in the experiment with SPIB, 1.22 fold enrichment (6-mer frequency, TF over GST control); with ELK3 it was 1.08 fold enrichment (6-mer frequency, TF over GST control); with FEV it was 1.25 fold enrichment (6-mer frequency, TF over GST control); with ETV5, 1.28 fold enrichment (6-mer frequency, TF over GST control); with HSF1 it was 1.02 fold enrichment (6-mer frequency, TF over GST control). For the same sequence, the binding signal in the experiment with SPIC is 1.26 fold enrichment (6-mer frequency, TF over GST control); with ELF4, 1.16 fold enrichment (6-mer frequency, TF over GST control); with ELK4, 1.27 fold enrichment (6-mer frequency, TF over GST control); with ETV2, 1.22 fold enrichment (6-mer frequency, TF over GST control); in the experiment with ELF3, 1.13 fold enrichment (6-mer frequency, TF over GST control); with ETV1 it was 1.21 fold enrichment (6-mer frequency, TF over GST control).
